# Laboratory results from PubChem BioAssay (Tox21).
# Unmarked numbers belong to inactive results. Inconclusive results are not listed. Where a call stands in place of a potency, no number is given. Calls of active or inactive are those of the source. Unless noted, the call rests on the fitted dose curve; in most records, active means well fitted curve in the direction sought with a large enough effect; inconclusive means small, poorly fitted or top-dose-only effect, or another doubt; inactive means no such curve, though single readings can be large; an effect the other way counts as inactive or inconclusive. Non-standard residues stand in square brackets, D forms with d. Residues, ends and D or L forms follow the SMILES beside them. Orn = NCCC[C@H](N)C(=O)O
# Assays:
# [1] = qHTS assay to identify small molecule phospholipidosis (PLD) inducers (AID 1259344); further: potency means the concentration at half of the fitted maximal effect
# Procedure, shortened: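 Phospholipid accumulation was scored by imaging: fixed, Hoechst-counterstained HepG2 cells stained with LipidTOX Red after 24 h compound exposure at 37 C. Read-outs were pit count and pit intensity per well or per cell, with amiodarone and DMSO controls.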
# [2] = biological target: Estrogen receptor (Homo sapiens) (UniProt P03372); assay: qHTS assay to identify small molecule antagonists of the estrogen receptor alpha (ER-alpha) signaling pathway using the BG1 cell line in the presence of 0.1 nM 17-beta-estradiol (AID 1259244; active means well fitted curve in the direction sought with a large enough effect in the repeat runs; an effect the other way counts as inactive or inconclusive; further: nearly all actives have a fitted effect of over 50% in size; further: potency means the concentration at half of the fitted maximal effect)
# Estrogen receptor (Homo sapiens), sequence (P03372 whole entry, looked up): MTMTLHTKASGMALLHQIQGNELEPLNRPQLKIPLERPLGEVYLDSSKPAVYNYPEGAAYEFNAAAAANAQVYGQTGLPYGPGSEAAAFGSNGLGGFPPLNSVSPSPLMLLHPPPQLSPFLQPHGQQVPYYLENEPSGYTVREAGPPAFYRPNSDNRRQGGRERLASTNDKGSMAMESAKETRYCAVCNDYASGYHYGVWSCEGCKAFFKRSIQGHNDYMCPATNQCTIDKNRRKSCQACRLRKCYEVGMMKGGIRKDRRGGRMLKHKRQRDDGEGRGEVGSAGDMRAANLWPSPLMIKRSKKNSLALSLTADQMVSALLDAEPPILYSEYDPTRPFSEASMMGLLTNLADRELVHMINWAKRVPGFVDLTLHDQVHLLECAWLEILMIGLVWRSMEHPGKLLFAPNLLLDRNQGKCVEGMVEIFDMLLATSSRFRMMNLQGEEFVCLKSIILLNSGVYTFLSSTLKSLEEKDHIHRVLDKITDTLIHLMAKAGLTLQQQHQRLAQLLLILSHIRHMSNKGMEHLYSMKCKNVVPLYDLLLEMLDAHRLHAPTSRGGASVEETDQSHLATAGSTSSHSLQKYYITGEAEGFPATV
# Procedure, shortened: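 Seeding of stripped-serum-adapted VM7Luc4E2 cells, 24 h attachment, compound transfer, then 0.1 nM final 17beta-estradiol; after 22 h incubation, ONE-Glo reagent and luminescence reading.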
# [3] = qHTS assay to identify small molecule agonists of the sonic hedgehog signaling (Shh) pathway - cell viability counter screen (AID 1259366; active means well fitted curve in the direction sought with a large enough effect in the repeat runs; an effect the other way counts as inactive or inconclusive; further: nearly all actives have a fitted effect of over 50% in size; further: potency means the concentration at half of the fitted maximal effect)
# Procedure, shortened: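 Fluorescence from CellTiter-Fluor reports live cells in this counter screen. NIH/3T3-derived Gli1-Luc reporter cells receive test compounds for 24hr at 37C; reagent goes in at 23hr.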
# [4] = qHTS assay to identify small molecule antagonists of the sonic hedgehog signaling (Shh) pathway - cell viability counter screen (AID 1259367; active means well fitted curve in the direction sought with a large enough effect in the repeat runs; an effect the other way counts as inactive or inconclusive; further: nearly all actives have a fitted effect of over 55% in size)
# Procedure, shortened: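 Viability was read by CellTiter-Fluor fluorescence in the same wells, reagent added 23 hr into compound treatment and incubated 1 hr at 37C. The 3T3 Gli1-Luc reporter cells (2,000/well) received conditioned medium after compound and ran 24 hr.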
# [5] = qHTS assay to identify small molecule agonists of the sonic hedgehog signaling (Shh) pathway (AID 1259368; calls by dose curve;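 further: NIH/3T3-derived 3T3Gli1-Luc cells carrying a stable Gli1-driven firefly luciferase reporter; series mostly up to about 92 µM; nearly all actives have a fitted effect of over 15% in size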)
# Procedure, shortened: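 Stable NIH/3T3 Gli1-Luc reporter clone; 24 hr cpd exposure after a 4 hr settling period; luminescence endpoint.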
# [6] = qHTS assay to identify small molecule antagonists of the sonic hedgehog signaling (Shh) pathway (AID 1259369; calls by dose curve; further: nearly all actives have a fitted effect of over 45% in size; further: potency means the concentration at half of the fitted maximal effect)
# Procedure, shortened: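 Gli1 transcriptional reporter (firefly Luc) in NIH/3T3 background, conditioned-medium activated. 24hr exposure, luminescence endpoint.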
# [7] = biological target: Estrogen receptor beta (Homo sapiens) (UniProt Q92731); assay: qHTS assay to identify small molecule agonists of the estrogen receptor beta (ER-beta) signaling pathway (AID 1259377; active means well fitted activation curve with a large enough effect in the signal ratio in the repeat runs, not every such curve was filed as active; the % refers to the signal ratio)
# Estrogen receptor beta (Homo sapiens), sequence (Q92731 whole entry, looked up): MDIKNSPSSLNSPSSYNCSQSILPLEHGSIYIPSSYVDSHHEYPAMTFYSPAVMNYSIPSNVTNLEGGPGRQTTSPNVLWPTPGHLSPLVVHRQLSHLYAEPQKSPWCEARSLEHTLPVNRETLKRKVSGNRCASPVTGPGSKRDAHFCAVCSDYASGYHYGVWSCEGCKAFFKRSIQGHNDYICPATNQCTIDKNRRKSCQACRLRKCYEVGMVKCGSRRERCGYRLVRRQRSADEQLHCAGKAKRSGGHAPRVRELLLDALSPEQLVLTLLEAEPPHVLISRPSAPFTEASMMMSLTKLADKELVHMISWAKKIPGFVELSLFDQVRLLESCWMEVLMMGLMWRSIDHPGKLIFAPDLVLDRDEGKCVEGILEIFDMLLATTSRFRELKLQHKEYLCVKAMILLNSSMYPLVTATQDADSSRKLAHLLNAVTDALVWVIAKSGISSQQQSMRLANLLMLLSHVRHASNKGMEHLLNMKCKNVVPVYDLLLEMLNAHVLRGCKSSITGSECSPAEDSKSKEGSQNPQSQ
# Procedure, shortened: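 Screening used GripTite ER-beta-UAS-bla cells held in 2% charcoal-stripped FBS medium. After overnight (16 hr) compound incubation at 37C, beta-lactamase activity was detected with a FRET substrate by fluorescence.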
# [8] = biological target: Estrogen receptor beta (Homo sapiens) (UniProt Q92731); assay: qHTS assay to identify small molecule antagonists of the estrogen receptor beta (ER-beta) signaling pathway (AID 1259378; active means well fitted inhibition curve with a large enough effect in the signal ratio in the repeat runs, not every such curve was filed as active; the % refers to the signal ratio; further: potency means the concentration at half of the fitted maximal effect)
# Procedure, shortened: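 Antagonist mode: compounds added to beta-lactamase reporter HEK293T ER-beta-UAS cells stimulated with E2 (1nM final), 16 hr at 37C. LiveBLAzer B/G FRET substrate, 2 hours room temperature, fluorescence read-out.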
# [9] = qHTS assay to identify small molecule HDAC inhibitors - cell viability counter screen (AID 1259365; active means well fitted curve in the direction sought with a large enough effect in the repeat runs; an effect the other way counts as inactive or inconclusive; further: series mostly up to about 92 µM; nearly all actives have a fitted effect of over 50% in size)
# Procedure, shortened: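 To flag cytotoxic hits, 1,500 wild-type HCT-116 cells per well, plated the day before, receive test compounds for 2hr at 37 C before CellTiter-Glo reagent and a luminescence read.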
structure (smiles),measurement,setting,value
CCC(=O)OC(OP(=O)(CCCCc1ccccc1)CC(=O)N1C[C@H](C2CCCCC2)C[C@H]1C(=O)O)C(C)C (some centres undefined),Potency,[1],inactive
O=C1c2ccccc2C(=O)C1c1ccc(F)cc1,Potency,[1],inactive
Cc1cc(C(=O)NCCc2ccc(S(=O)(=O)NC(=O)NN3CCCCCC3)cc2)no1,Potency,[1],inactive
O=C1C2CC3CC1CC(O)(C3)C2,Potency,[1],inactive
CCN(CC)C(=O)[C@]1(c2ccccc2)C[C@@H]1CN,Potency,[1],inactive
CN(C)CCc1c[nH]c2ccc(Cn3cncn3)cc12,Potency,[1],inactive
O=C(O)c1ccccn1,Potency,[1],inactive
CCCCNc1ccc(NCCCC)c2c1C(=O)c1ccccc1C2=O,"activity change, negative = inhibition",[2],2.76% [at 19 µM]
same,"viability change, negative = cytotoxic",[3],-17.5% [at 19 µM]
same,"viability change, negative = cytotoxic",[4],-12.9% [at 19 µM]
same,activity change,[5],"-0.26% [at 18.9 µM, active compounds read high]"
same,"activity change, negative = inhibition",[6],-20.1% [at 19 µM]
same,activation,[7],-2.22% [at 19 µM]
same,"activity, negative = inhibition",[8],17.4% [at 19 µM]
Cc1cccc(C)c1NC(=O)C1CCCCN1C (centres undefined),Potency,[1],inactive
CC/C=C\C/C=C\C/C=C\C/C=C\C/C=C\C/C=C\CCC(=O)O,Potency,[1],inactive
O=C(Nc1ccccc1)c1cc(Cl)ccc1O,Potency,[2],12.2 µM (active)
same,Potency,[9],inactive
same,Potency,[5],inactive
same,Potency,[6],15.4 µM (active)
same,outcome,[7],inactive
CNCCC=C1c2ccccc2CCc2ccccc21,Potency,[1],10 µM (active)
CO/N=C(\C(=O)N[C@@H]1C(=O)N2C(C(=O)O)=C(CSc3cnns3)CS[C@H]12)c1csc(N)n1,Potency,[1],inactive
CC1CCCCN1CCCOC(=O)c1ccccc1 (centres undefined),Potency,[1],inactive
CC(=O)OCC(=O)[C@@]1(O)CC[C@H]2[C@@H]3CCC4=CC(=O)CC[C@]4(C)C3=CC[C@@]21C,Potency,[1],inactive
CCOc1ccc([N+](=O)[O-])cc1,Potency,[2],inactive
same,Potency,[9],inactive
same,Potency,[4],inactive
same,Potency,[5],inactive
same,outcome,[7],inactive
same,Potency,[8],9.83 µM (active)
O=C1C=CC(=O)N1c1cccc(N2C(=O)C=CC2=O)c1,Potency,[2],61.1 µM (active)
same,Potency,[3],8.63 µM (active)
same,Potency,[5],inactive
same,Potency,[6],1.72 µM (active)
same,outcome,[7],inactive
same,Potency,[8],61.1 µM (active)
O=[N+]([O-])c1ccc(CO)cc1,Potency,[2],inactive
same,Potency,[9],inactive
same,Potency,[3],inactive
same,Potency,[6],inactive
same,outcome,[7],inactive
same,Potency,[8],inactive
CC1CCCC(C)N1NC(=O)c1ccc(Cl)c(S(N)(=O)=O)c1 (centres undefined),Potency,[1],inactive
Nc1cccnc1N,Potency,[2],inactive
same,Potency,[9],inactive
same,Potency,[5],inactive
CO/N=C(\C(=O)N[C@@H]1C(=O)N2C(C(=O)O)=C(C[N+]3(C)CCCC3)CS[C@H]12)c1csc(N)n1,Potency,[1],inactive
OCl,Potency,[1],inactive
CCCOC(=O)c1ccccc1O,Potency,[1],inactive
CC1(C)C[C@@H]1C(=O)N/C(=C\CCCCSC[C@H](N)C(=O)O)C(=O)O,Potency,[1],inactive
NCCCC[C@H](NC(=O)[C@@H]1CCCN1C(=O)[C@@H]1CSSC[C@H](N)C(=O)N[C@@H](Cc2ccc(O)cc2)C(=O)N[C@@H](Cc2ccccc2)C(=O)N[C@@H](CCC(N)=O)C(=O)N[C@@H](CC(N)=O)C(=O)N1)C(=O)NCC(N)=O,Potency,[1],inactive
CC(=O)Oc1cc(C(F)(F)F)ccc1C(=O)O,Potency,[1],inactive
CC(C)C[C@@H]1NC(=O)[C@H](CCCN)NC(=O)[C@H](C(C)C)NC(=O)[C@@H]2CCCN2C(=O)[C@@H](Cc2ccccc2)NC(=O)[C@H](CC(C)C)NC(=O)[C@H](CCCN)NC(=O)[C@H](C(C)C)NC(=O)[C@@H]2CCCN2C(=O)[C@@H](Cc2ccccc2)NC1=O (cyclo(V[Orn]L[dF]PV[Orn]L[dF]P)),Potency,[1],inactive
